Assay outcomes: PubChem, National Center for Advancing Translational Sciences (NCATS)
Pol eta inh = blocks human DNA polymerase eta activity; Q9Y253; recombinant Pol eta, fluorescent DNA replication assay; Potency, µM (doses to about 114 µM), without a hit: top-dose activity change, negative = inhibition, most hits filed as inhibitors; actives 1.2% (n = 390,000); AID 588591; further: on the % scale 0 is the no-effect control and ±100 the full control effect
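Fluorescent replication assay: 50 nM final substrate added after a 15 min room-temperature compound preincubation with 10 nM enzyme. Signal taken at 0 min and again at 10 min.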
POLI inh = inhibitors of human DNA polymerase iota; Q9UNA4; Pol iota fluorescent replication assay, 10 min; Potency, µM (top dose mostly 115 µM), inactives show top-dose activity, negative = inhibition, usual class: inhibitors; actives 1% (n = 390,000); AID 588590
Target sequence (Q9UNA4 whole entry, looked up): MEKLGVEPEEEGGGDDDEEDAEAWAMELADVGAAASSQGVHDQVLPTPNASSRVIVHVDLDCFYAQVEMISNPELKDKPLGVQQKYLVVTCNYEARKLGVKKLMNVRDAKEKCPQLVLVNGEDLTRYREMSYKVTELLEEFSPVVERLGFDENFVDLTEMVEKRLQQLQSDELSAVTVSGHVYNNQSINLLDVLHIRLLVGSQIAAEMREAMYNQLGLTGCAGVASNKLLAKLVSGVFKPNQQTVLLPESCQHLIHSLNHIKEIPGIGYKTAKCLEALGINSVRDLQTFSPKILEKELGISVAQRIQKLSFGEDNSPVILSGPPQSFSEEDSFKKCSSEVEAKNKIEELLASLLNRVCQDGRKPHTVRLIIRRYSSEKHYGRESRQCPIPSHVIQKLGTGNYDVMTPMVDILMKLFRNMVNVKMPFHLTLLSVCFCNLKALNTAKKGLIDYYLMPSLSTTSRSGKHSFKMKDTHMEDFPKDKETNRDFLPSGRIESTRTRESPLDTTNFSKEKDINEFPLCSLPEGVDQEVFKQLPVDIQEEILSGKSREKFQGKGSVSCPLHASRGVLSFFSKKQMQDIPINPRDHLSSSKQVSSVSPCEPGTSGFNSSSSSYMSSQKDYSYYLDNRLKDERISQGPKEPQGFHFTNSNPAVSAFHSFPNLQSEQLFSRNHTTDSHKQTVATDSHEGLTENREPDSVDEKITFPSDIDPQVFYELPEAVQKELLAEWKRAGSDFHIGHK
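Pol iota at 10 nM preincubated 15 min with compounds at room temperature; reaction started with fluorescent substrate, 50 nM final. Fluorescence read kinetically at 0 and 10 min; buffer-only wells as negative control.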
TDP1 block = inhibitors of human tyrosyl-DNA phosphodiesterase TDP1; recombinant TDP1, AlphaScreen DNA substrate cleavage; Q9NUW8; actives 0.28% (n = 350,000); AID 485290; Potency, µM (titrated, usually from 130 µM), inactives show at the top dose activity change, negative = inhibition, actives largely listed as inhibitors; further: on the % scale 0 is the no-effect control and ±100 the full control effect; nearly all actives have a fitted effect of over 40% in size
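AlphaScreen read-out: signal falls as enzyme removes the 3' tyrosine-FITC from a 5'-biotinylated DNA oligo (15 nM, 5 min, RT). Enzyme was E. coli-made recombinant Tdp1 at 1 nM, exposed to compound for 15 min beforehand; beads 10 ug/ml, 10 min.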
FEN1 inh = inhibitors of human flap endonuclease 1; P39748; Recombinant FEN1 flap cleavage, fluorescence, 15 min; Potency, µM (series often up to 114 µM), for inactives: top-dose activity change, negative = inhibition, actives largely listed as inhibitors; actives 0.35% (n = 390,000); AID 588795; further: on the % scale 0 is the no-effect control and ±100 the full control effect; nearly all actives have a fitted effect of over 65% in size
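Reaction started by adding substrate (50 nM final) to 10 nM enzyme after 15 min room-temperature compound preincubation. Reads at 0 and 15 min, with data normalized and fitted to a four-parameter Hill equation.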
Pol kappa inh = blocks human DNA polymerase kappa activity | purified Pol kappa, fluorescent DNA synthesis assay, 10 min | Q9UBT6 | actives 0.53% (n = 400,000) | Potency, µM (titrated, usually from 107 µM), for inactives: top-dose activity, negative = inhibition, actives largely listed as inhibitors; further: on the % scale 0 is the no-effect control and ±100 the full control effect
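First, compounds were pin-transferred onto 10 nM Pol kappa. After 15 min at room temperature, substrate was added to 50 nM final. Fluorescence was then measured kinetically at 0 and 10 min.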
POLB inh = DNA polymerase beta (human) inhibition; actives 1.3% (n = 340,000); Potency, µM (doses to about 114 µM), inactives show at the top dose activity change, negative = inhibition, most hits filed as inhibitors; Pol beta primer extension/strand displacement, fluorescence kinetic; further: on the % scale 0 is the no-effect control and ±100 the full control effect
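Pol beta (10 nM) and compounds were preincubated 15 min at room temperature, then 50 nM substrate (final) started primer extension/strand displacement. Reads were taken at 0 and 10 min; concentration-response data were fitted to a four-parameter Hill equation.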
An asterisk follows results filed as active; ? = inconclusive; . = no result shown; ! = a repeat was not active; [ ] = remark or other dose. Rows were chosen to be rich in hits. Some 2.4% of all compounds tested hit in one or more screens of this group. The call rests on the fitted dose curve; in most records, active means well fitted curve in the direction sought with a large enough effect; inconclusive means small, poorly fitted or top-dose-only effect, or another doubt; inactive means no such curve, though single readings can be large; an effect the other way counts as inactive or inconclusive. Potency means the concentration at half of the fitted maximal effect.

SMILES | Pol eta inh | POLI inh | TDP1 block | FEN1 inh | Pol kappa inh | POLB inh
CCn1c(CSc2nnc(-c3cccnc3)n2-c2ccccc2C)nc2cc(C(=O)O)ccc21 | . | . | -3.3% | . | . | 3.55µM*
O=C(Cc1ccccc1)NC1CC(=O)N(c2ccccc2)C1 (stereo not given) | -6.7% | -13.0% | 0.0% | -12.9% | -6.4%[60.1 µM] | 40.7%
CCn1c(C)nc2cc(C(=O)N/N=C/c3cccc(O)c3O)ccc21 | -22.6% | 25.1µM* | . | -9.2% | ? | ?
CCN(C(=O)CN1CCN(c2ccc(O)cc2)CC1)c1c(N)n(Cc2ccccc2)c(=O)[nH]c1=O | 12.3% | ? | . | -0.4% | -36.0% | 44.7µM*
CSCC[C@H](NC(=O)[C@H](Cc1c[nH]c2ccccc12)NC(=O)CNC(=O)[C@H](Cc1ccc(O)cc1)NC(=O)[C@H](C)NC(=O)[C@H](CCC(=O)O)NC(=O)[C@H](CCC(=O)O)NC(=O)[C@H](CCC(=O)O)NC(=O)[C@H](CCC(=O)O)NC(=O)[C@H](CCC(=O)O)NC(=O)[C@H](CC(C)C)NC(=O)[C@H](Cc1c[nH]c2ccccc12)NC(=O)[C@@H]1CCCN1C(=O)CNC(=O)[C@@H]1CCC(=O)N1)C(=O)N[C@@H](CC(=O)O)C(=O)N[C@@H](Cc1ccccc1)C(=O)NCC(=O)O | . | . | 4.9% | . | ? | .
Cc1c(C#N)c(O)[nH]c(=O)c1N=Nc1ccc(Cl)c(C(=O)O)c1 | -6.1% | 4.6% | . | -2.6% | -4.7%[60.1 µM] | 15.2%
COc1ccccc1-c1nc2c(c(SCc3ccc(F)cc3Cl)n1)Cc1c(CO)cnc(C)c1O2 | -6.6% | 6.9% | -7.7% | -6.2% | -1.8% | 10.8%
CC(C)N(C(=O)Nc1ccc2nsnc2c1)C(C)C | 8.91µM* | 1µM* | 5.1% | ? | 50.1µM* | 10µM*
Cn1cc(/C=C2/SC(=O)N(CC(=O)Nc3ccc4c(c3)OCO4)C2=O)c2ccccc21 | 0.4% | -24.0% | -2.0% | -3.8% | -10.1% | 24.7%
Cc1sc2ccccc2[n+]1CCCCI | . | ? | . | ? | -21.4% | .
Cc1ncc(CO)c2c1Oc1nc(-c3ccccc3)nc(SCC(=O)N(C)c3ccccc3)c1C2 | . | . | -13.9% | . | . | 56.2µM*
CCN(CC)CCNc1ccc(CO)c2oc3ccccc3c(=O)c12 | -14.1% | . | . | . | . | .
Cc1cc(Oc2ccc(Cl)cc2Cl)nc(C#N)n1 | . | -7.9% | . | 8.6% | -9.9% | .
Cc1ccc(C(=O)Oc2ccc(Br)cc2C(=S)N2CCOCC2)cc1 | -5.1% | 9.9% | 6.2%[0.0935 µM] | -1.8% | -10.6% | 46.1%
Cc1cccn2c(=O)c3cc(C(=O)NCCc4ccccc4)c(=N)n(Cc4ccco4)c3nc12 | -10.5% | 7.94µM* | -18.4% | -1.8% | -35.4% | -16.9%
COc1ccc(/C=N\NC(=O)c2cc(O)c(O)c(O)c2)cc1CN1CCN(c2ccc(F)cc2)CC1 | ? | -21.7% | -0.6% | 14.1µM* | ? | ?
CCOC(=O)COc1ccc(/C=C(\C#N)c2nc3ccc(C)cc3[nH]2)cc1OC | 79.4µM* | ? | -11.0% | 6.9% | ? | 11.2µM*
Cc1ccc(-c2ccc(/C=N/N=C3/NC(=O)C(CC(=O)O)S3)o2)c([N+](=O)[O-])c1 (stereo not given) | ? | 6.4% | 3.6% | -15.4% | -8.9% | 4.9%
O=C(COC(=O)c1cc(Cl)cc(Cl)c1)NCc1ccco1 | 56.2µM* | ? | -8.5% | -12.0% | ? | .
O=C(Nc1ccccc1)c1nc[nH]c1C(=O)NCCN(CCNC(=O)c1[nH]cnc1C(=O)Nc1ccccc1)CCNC(=O)c1[nH]cnc1C(=O)Nc1ccccc1 | -9.0% | 79.4µM* | 1.8% | 6.0% | -31.7% | .
CCCCCCCCCCC/C=C\C(C)(C)/C=C\CCCC(=O)O | 28.2µM* | 28.2µM* | 8.5%[56.1 µM] | . | 26.7µM*! | 31.6µM*
Cc1ccc(Cn2c(C(C)Nc3nc(-c4ccc(C)cc4)cs3)nc3cc(Cl)c(Cl)cc32)cc1 (stereo not given) | -28.5% | -15.4% | . | -28.6% | -13.1% | 31.6µM*
CN(Cc1ccco1)c1ccnc(-c2ccoc2)n1 | . | . | 3.55µM* | . | ? | .
CCN(CC)c1ccc(C(=C2C=CC(=[N+](CC)CC)C=C2)c2ccccc2)cc1 | -10.4% | 8.4% | 27.9% | 18.8% | -3.3% | .
CCOc1ccccc1N1CC(C(=O)N(CC)C2CCS(=O)(=O)C2)CC1=O (stereo not given) | 50.1µM* | ? | -0.9% | -3.4% | -19.9% | .
SMILES | Pol eta inh | POLI inh | TDP1 block | FEN1 inh | Pol kappa inh | POLB inh
Nc1ccc(O)c([N+](=O)[O-])c1 | -12.7% | 79.4µM* | 3.0% | -17.0% | -23.7% | .
COc1ccc(N2CCN(C(=O)c3cccc(NC(=O)c4nsc5ccccc45)c3)CC2)cc1 | -12.0% | -7.1% | 8.1% | 1.1% | -11.8%[60.1 µM] | 6.3%
COc1cccc(CNC(=O)CCc2c(C)nc3c(c(C)nn3-c3ccc(C)c(C)c3)c2C)c1 | -0.3% | 12.3% | 2.5% | -2.8% | -17.7% | 5.6%
Cc1sc(NC(=O)Cc2ccc3c(c2)OCO3)nc1-c1ccc2c(c1)CCN2C(=O)c1cccc(F)c1 | 0.5% | 18.7% | 2.6% | -5.8% | -3.2% | 2.6%
COc1cc(NC(=O)Cn2cc(S(=O)(=O)c3ccccc3)c(=O)c3ccccc32)cc(OC)c1 | -25.0% | 18.0% | 6.4% | 10.9% | -6.2% | -1.7%
Cc1ccccc1Cn1cc(CCC(=O)NCc2cccc(Br)c2)c2ccccc21 | -16.4% | -4.5% | 2.6% | 3.0% | -9.9% | 14.0%
CC(C)(C)c1ccc(C(=O)N/C(=C\c2cccc([N+](=O)[O-])c2)C(=O)Nc2cccc(C(=O)O)c2)cc1 | 22.4µM* | 62.0% | . | ? | -9.7% | ?
O=C(Cn1cc(COc2ccccc2C(F)(F)F)nn1)c1ccc(O)cc1 | -18.3% | 5.01µM* | . | -11.2% | -2.0% | .
CCOc1ccc(N2CC(NC(=O)C3CCCC3)CC2=O)cc1 (stereo not given) | -12.3% | 7.8% | 10.4% | 0.6% | -5.0%[60.1 µM] | 0.6%
COc1cccc(Nc2ccccc2C(=O)O)c1 | -1.1% | 51.0% | 0.0% | -0.9% | -8.7% | -6.2%
O=C(Nc1ccc(Cl)cc1Cl)c1cnn2c1NC(=C1CC1)C=C2C(F)F | . | 28.4% | . | -6.0% | 6.2% | .
CCOc1ccc(/C=C2\SC(=S)N(C(C(=O)O)c3ccccc3)C2=O)cc1OC (stereo not given) | 79.4µM* | ? | . | 5.4% | -9.5% | -16.4%
O=S(=O)(/N=C(/Sc1ccc(Cl)cc1)c1ccccc1)c1ccccc1 | . | -14.8% | ? | 79.4µM* | -31.4% | .
Oc1ccc(Br)cc1C1C=C(c2ccc3c(c2)OCO3)NC(c2cccc(F)c2)N1 (stereo not given) | . | ? | 1.2% | -25.6% | -5.4% | .
Cc1cc(C)c(NC(=O)Cn2cc(S(=O)(=O)Cc3ccccc3F)c3ccccc32)c(C)c1 | -9.2% | -1.5% | -7.5% | 1.6% | -20.0% | 5.3%
Cc1sc2nc(CSc3nc4ccccc4s3)[nH]c(=O)c2c1C | . | . | 2.6% | . | . | 39.8µM*
CN(C)c1ccc(N=Nc2ccc(/C=C/c3ccnc4ccccc34)cc2)cc1 | . | ? | . | 25.1µM* | -20.1% | .
CCN(CC)c1ccc(/C=C/c2sc3ccccc3[n+]2CCCCI)cc1 | . | 50.1µM* | . | ? | ? | .
COc1ccc(C(=O)Nc2c(N)nc[nH]c2=O)cc1 | -10.1% | 32.7% | . | 0.5% | 0.0% | .
O=[N+]([O-])c1cccc2[nH]cnc12 | . | 15.8% | . | -19.7% | -4.5% | .
CC1CCN(S(=O)(=O)c2ccc3c(c2)CCC(=O)N3CC(=O)Nc2cccc(C#N)c2)CC1 | 79.4µM* | ? | ? | 5.7% | -7.7%[60.1 µM] | 50.1µM*
CC(=O)N1CC2(NC(=O)c3ccccc3N2)c2ccccc21 (stereo not given) | -11.6% | -5.4% | . | -12.1% | -6.8% | 3.2%
CC(C)(C)n1ncc2c(=O)n(Cc3ccccc3SC(F)(F)F)cnc21 | . | 9.0% | . | -25.7% | 3.6% | .
